PubChem BioAssay (NCI)
This is part of a sample that, as a whole, favours compounds with a hit. Of some 79,000 tested, about 15% had one in any assay. The source made the active and inactive calls. No stated cut-off is given here; in the data, active means growth inhibition above about 70%; inactive means the rest.

What was measured:
[1] = NCI Yeast Anticancer Drug Screen. Data for the rad52 strain (AID 147);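 further: 0% = growth of vehicle-treated control cultures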; details: S. cerevisiae rad52 mutant growth inhibition, hits give high values
Procedure, shortened: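 Read-out: growth inhibition versus vehicle-treated controls. Cells were a DNA repair-deficient yeast strain treated with compounds.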

[2] = NCI Yeast Anticancer Drug Screen. Data for the wt1 strain (AID 149);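 further: 0% = growth of vehicle-treated wt1 cultures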; details: S. cerevisiae wt1 strain (SPY 50644) growth inhibition, hits give high values
Procedure, shortened: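 Yeast wt1 strain exposed to compounds; growth inhibition measured relative to vehicle-treated controls.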

[3] = NCI Yeast Anticancer Drug Screen. Data for the rad50EPP+ strain (AID 151);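 further: 0% = growth of vehicle-treated control cultures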; details: S. cerevisiae rad50 mutant strain, hits give high values
Procedure, shortened: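 Growth inhibition read against vehicle controls in rad50EPP+ yeast, a strain altered in DNA damage repair, after compound exposure.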

[4] = NCI Yeast Anticancer Drug Screen. Data for the mgt1 strain (AID 153); details: S. cerevisiae mgt1 mutant growth inhibition, hits give high values
Procedure, shortened: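 mgt1 yeast grown with test compound; read-out is growth inhibition versus vehicle-treated cultures.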

[5] = NCI Yeast Anticancer Drug Screen. Data for the rad50 strain (AID 155);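 further: 0% = growth of vehicle-only cultures of the same strain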; details: S. cerevisiae rad50 strain growth inhibition, hits give high values
Procedure, shortened: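 Yeast carrying a defined DNA repair defect were exposed to test compounds, and growth was compared with vehicle-treated controls to give percent inhibition.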

[6] = NCI Yeast Anticancer Drug Screen. Data for the mec2-1 strain (AID 157); details: S. cerevisiae mec2-1 strain, hits give high values
Procedure, shortened: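 Yeast mec2-1 mutant treated with compound. Readout: growth inhibition vs vehicle controls.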

[7] = NCI Yeast Anticancer Drug Screen. Data for the rad14 strain (AID 159);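 further: 0% = growth of vehicle-treated control cultures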; details: S. cerevisiae rad14 strain growth inhibition, hits give high values
Procedure, shortened: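 Yeast cells carrying a defined DNA-repair defect were exposed to compounds, and growth inhibition was calculated relative to vehicle-treated control cultures.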

[8] = NCI Yeast Anticancer Drug Screen. Data for the sgs1 mgt1 strain (AID 161);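 further: 0% = growth of cultures given vehicle only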; details: S. cerevisiae sgs1 mgt1 strain, hits give high values
Procedure, shortened: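 Inhibition of yeast growth, normalised to vehicle-treated controls, is reported for a strain bearing genetic alterations in DNA damage repair.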

[9] = NCI Yeast Anticancer Drug Screen. Data for the CLN2oe strain (AID 163);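 further: 0% = growth of vehicle-only control cultures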; details: S. cerevisiae CLN2oe strain, hits give high values
Procedure, shortened: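 Read-out: yeast growth inhibition, expressed relative to vehicle-only controls. The strain bears an engineered cell-cycle alteration.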

[10] = NCI Yeast Anticancer Drug Screen. Data for the cln2 rad14 strain (AID 165);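 further: 0% = growth equal to vehicle treated cultures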; details: S. cerevisiae cln2 rad14 strain, hits give high values
Procedure, shortened: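 cln2 rad14 yeast strain; compound exposure; growth inhibition read vs vehicle controls.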

[11] = NCI Yeast Anticancer Drug Screen. Data for the bub3 strain (AID 167); details: S. cerevisiae bub3 mutant strain, hits give high values
Procedure, shortened: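 Compounds were applied to a genetically altered yeast strain carrying a cell-cycle control defect. Growth inhibition was scored against vehicle-treated controls.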

[12] = NCI Yeast Anticancer Drug Screen. Data for the wt2 strain (AID 169);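 further: 0% = growth of vehicle-treated yeast cultures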; details: S. cerevisiae wt2 strain growth inhibition, hits give high values
Procedure, shortened: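 Read-out: growth inhibition versus vehicle-treated control cultures after compound exposure of the yeast strain.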

[13] = NCI Yeast Anticancer Drug Screen. Data for the sgs1 strain (AID 173);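 further: 0% = growth of vehicle-only control cultures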; details: S. cerevisiae sgs1 mutant, hits give high values
Procedure, shortened: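 Read-out: yeast growth inhibition relative to vehicle controls, following compound exposure of a strain with a defined DNA repair/cell cycle alteration.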

[14] = NCI Yeast Anticancer Drug Screen. Data for the mlh1 rad18 strain (AID 175); details: S. cerevisiae mlh1 rad18 strain growth inhibition, hits give high values
Procedure, shortened: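 Yeast w/ defined DNA-repair lesions; compound exposure; growth vs vehicle controls → % inhibition.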

[15] = NCI Yeast Anticancer Drug Screen. Data for the rad18 strain (AID 177); details: S. cerevisiae rad18 mutant growth inhibition, hits give high values
Procedure, shortened: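 Readout: growth inhibition vs vehicle controls. Cells: genetically altered yeast strain, DNA repair defect.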

[16] = NCI Yeast Anticancer Drug Screen. Data for the mlh1 strain (AID 171);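 further: 0% = growth of vehicle-treated control cultures of the same strain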; details: S. cerevisiae mlh1 strain growth inhibition, hits give high values
Procedure, shortened: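 Read-out: growth inhibition versus vehicle controls. Strain: engineered yeast with a defined DNA repair or cell cycle defect, compound-treated.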

[17] = at 5.0 µM (retest, dose inferred, filed as 0.5)
[18] = at 50.0 µM (retest, dose inferred, filed as 5.0)

Measured: growth inhibition

COC(=O)c1ccccc1N=NNc1cccc(SC)c1
active: [1]; at 33.0 µM 89% | [1]; at 100.0 µM 88% | [2]; at 33.0 µM 90% | [2]; at 100.0 µM 88% | [4]; at 33.0 µM 92% | [4]; at 100.0 µM 88% | [5]; at 33.0 µM 93% | [5]; at 50.0 µM 86.8% | [5]; at 100.0 µM 87% | [6]; at 33.0 µM 93% | [6]; at 50.0 µM 85.7% | [6]; at 100.0 µM 89% | [7]; at 33.0 µM 93% | [7]; at 100.0 µM 87% | [8]; [18] 94% | [8]; at 50.0 µM 88.8% | [9]; at 33.0 µM 93% | [9]; at 100.0 µM 85% | [10]; [18] 87% | [10]; at 50.0 µM 86% | [11]; at 33.0 µM 94% | [11]; [18] 87% | [11]; at 50.0 µM 85.9% | [11]; at 100.0 µM 89% | [12]; at 33.0 µM 93% | [12]; at 100.0 µM 89% | [13]; at 33.0 µM 93% | [13]; at 100.0 µM 84% | [14]; at 50.0 µM 85.2% | [15]; at 33.0 µM 94% | [15]; at 100.0 µM 89%
inactive: [1]; at 1.2 µM 11% | [1]; at 3.7 µM 13% | [1]; at 11.0 µM 23% | [2]; at 1.2 µM -14% | [2]; at 3.7 µM -31% | [2]; at 11.0 µM -27% | [3]; at 1.2 µM 9% | [3]; at 3.7 µM 21% | [3]; at 11.0 µM 39% | [3]; at 33.0 µM 47% | [3]; at 100.0 µM 36% | [4]; at 1.2 µM -16% | [4]; at 3.7 µM -18% | [4]; at 11.0 µM -3% | [5]; at 1.2 µM 12% | [5]; at 3.7 µM 16% | [5]; [17] 30% | [5]; at 11.0 µM 28% | [5]; [18] 41% | [6]; at 1.2 µM 1% | [6]; at 3.7 µM 9% | [6]; [17] 40% | [6]; at 11.0 µM 19% | [6]; [18] 39% | [7]; at 1.2 µM -11% | [7]; at 3.7 µM -21% | [7]; at 11.0 µM -6% | [8]; [17] 1% | [9]; at 1.2 µM -17% | [9]; at 3.7 µM 12% | [9]; at 11.0 µM -9% | [10]; [17] 42% | [11]; at 1.2 µM 12% | [11]; at 3.7 µM 6% | [11]; [17] 3% | [11]; at 11.0 µM 25% | [12]; at 1.2 µM -11% | [12]; at 3.7 µM -18% | [12]; at 11.0 µM 8% | [13]; at 1.2 µM -6% | [13]; at 3.7 µM -13% | [13]; at 11.0 µM 16% | [14]; [17] 21% | [14]; [18] 36% | [15]; at 1.2 µM -10% | [15]; at 3.7 µM -13% | [15]; at 11.0 µM 11%

CCOc1ccc2nc3ccccc3c(N)c2c1
active: [1]; at 33.0 µM 91% | [1]; at 100.0 µM 97% | [2]; at 33.0 µM 83% | [2]; at 100.0 µM 94% | [3]; at 100.0 µM 90% | [4]; at 33.0 µM 83% | [4]; at 100.0 µM 94% | [5]; at 33.0 µM 89% | [5]; [18] 81% | [5]; at 50.0 µM 91.2% | [5]; at 100.0 µM 97% | [6]; at 33.0 µM 80% | [6]; [18] 82% | [6]; at 50.0 µM 83.7% | [6]; at 100.0 µM 97% | [7]; at 33.0 µM 87% | [7]; at 100.0 µM 92% | [8]; [18] 86% | [8]; at 50.0 µM 81.2% | [10]; [18] 84% | [10]; at 50.0 µM 86.2% | [11]; at 33.0 µM 78% | [11]; [18] 84% | [11]; at 50.0 µM 87.1% | [11]; at 100.0 µM 90% | [12]; at 33.0 µM 89% | [12]; at 100.0 µM 98% | [16]; at 33.0 µM 90% | [16]; at 100.0 µM 98% | [13]; at 33.0 µM 88% | [13]; at 100.0 µM 97% | [14]; [18] 82% | [14]; at 50.0 µM 89.5% | [15]; at 33.0 µM 83% | [15]; at 100.0 µM 97%
inactive: [1]; at 1.2 µM 13% | [1]; at 3.7 µM 22% | [1]; at 11.0 µM 60% | [2]; at 1.2 µM 7% | [2]; at 3.7 µM 13% | [2]; at 11.0 µM 37% | [3]; at 1.2 µM 2% | [3]; at 3.7 µM 4% | [3]; at 11.0 µM 21% | [3]; at 33.0 µM 59% | [4]; at 1.2 µM 0% | [4]; at 3.7 µM 9% | [4]; at 11.0 µM 35% | [5]; at 1.2 µM 7% | [5]; at 3.7 µM 21% | [5]; [17] 0% | [5]; at 11.0 µM 50% | [6]; at 1.2 µM 5% | [6]; at 3.7 µM 4% | [6]; [17] 21% | [6]; at 11.0 µM 19% | [7]; at 1.2 µM 4% | [7]; at 3.7 µM 23% | [7]; at 11.0 µM 50% | [8]; [17] 32% | [10]; [17] 46% | [11]; at 1.2 µM -20% | [11]; at 3.7 µM -2% | [11]; [17] 14% | [11]; at 11.0 µM 16% | [12]; at 1.2 µM 7% | [12]; at 3.7 µM 18% | [12]; at 11.0 µM 49% | [16]; at 1.2 µM 7% | [16]; at 3.7 µM 8% | [16]; at 11.0 µM 47% | [13]; at 1.2 µM 10% | [13]; at 3.7 µM 24% | [13]; at 11.0 µM 51% | [14]; [17] 10% | [15]; at 1.2 µM 4% | [15]; at 3.7 µM 8% | [15]; at 11.0 µM 30%
